SENP8 block-1 = human SENP8 protease inhibitors, primary screen, biochemical, fluorescence, Nedd8 protein substrate, uHTS | actives 0.64% (n = 360,000) | AID 602440, 2012 | inhibition, % at 20 µM | Sentrin-specific protease 8 (Homo sapiens), Q96LD8 | recombinant SENP8; in the data active means inhibition mostly above about 40%, no sharp cut-off; inactive means mostly below about 27%
C8 TRAIL sens = viability loss with TRAIL in NB7+C8 cells, primary screen, TRAIL sensitizer project, cell-based, ATPlite luminescence; inhibition (viability loss, TRAIL sensitization), % at 10 µM; actives 1% (n = 360,000); AID 624354, 2012;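 active means compounds causing at least 50% loss of cell viability in the single-dose screen, relative to plate controls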
PPC-1+TRAIL kill = compounds killing PPC-1 cancer cells with TRAIL present, primary screen, TRAIL potentiator project, ATPLite luminescence, uHTS. actives 0.41% (n = 220,000). cell killing (% activity), % at 4 µM or 5 µM. PPC-1 cells + TRAIL, ATPLite viability luminescence;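 active means cell killing above 50% in the first pass at 4 µM, then a duplicate retest at 5 µM averaging 50% or more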;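 further: plate controls were cells with TRAIL plus DMSO for no effect and medium-only wells lacking cells for full effect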
SENP8 block-2 = SENP8 protease inhibitors, primary screen, biochemical, luminescence | Sentrin-specific protease 8 (Homo sapiens), Q96LD8 | AID 2540, 2010 | inhibition, % at 10 µM | purified SENP8, Z-RLRGG-aminoluciferin cleavage | actives 1.2% (n = 330,000); in the data active means inhibition above about 50%
SENP6 block = SENP6 protease inhibitors, primary screen, biochemical, luminescence, uHTS. actives 1.8% (n = 330,000). Recombinant SENP6 catalytic domain, aminoluciferin luminescence. inhibition, % at 10 µM. AID 2599, 2010;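 active means inhibition above about 50% at the single tested dose, limit read from the data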;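 further: plate controls were DMSO wells with enzyme for no effect and DMSO wells lacking enzyme for full effect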
SENP7 inh = SENP7 protease inhibitors, primary screen, biochemical, luminescence, uHTS. Sentrin-specific protease 7 (Homo sapiens), Q9BQF6. recombinant SENP7, Z-RLRGG-aminoluciferin luminescence, 40 min. inhibition, % at 5 µM. actives 1.5% (n = 330,000). AID 434973, 2010;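 active means inhibition above about 50% at the single test dose, limit read from the data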;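 further: plate controls were DMSO with enzyme for no effect and no enzyme buffer wells for full effect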
Target sequence (Q9BQF6 706-1050 limits assumed): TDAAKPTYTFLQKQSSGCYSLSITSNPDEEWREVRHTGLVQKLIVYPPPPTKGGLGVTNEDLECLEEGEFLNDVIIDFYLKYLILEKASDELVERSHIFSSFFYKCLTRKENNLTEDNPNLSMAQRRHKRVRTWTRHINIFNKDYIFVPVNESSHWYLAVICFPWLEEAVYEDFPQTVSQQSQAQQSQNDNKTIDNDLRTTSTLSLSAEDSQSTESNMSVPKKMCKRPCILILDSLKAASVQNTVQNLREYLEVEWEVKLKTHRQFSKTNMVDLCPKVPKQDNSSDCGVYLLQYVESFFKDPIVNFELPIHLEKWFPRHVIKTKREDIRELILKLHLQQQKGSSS
SENP8 confirm = SENP8 protease inhibitors, retest, confirmation, biochemical, luminescence, single concentration. actives 40% (n = 6,200). inhibition, % at 12.5 µM. Recombinant SENP8, Z-RLRGG-aminoluciferin luminescence, 60 min. shares compounds with SENP7 inh. AID 488912, 2010;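 active means mean inhibition across replicates above about 50%, limit read from the data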
SENP6 confirm = SENP6 protease inhibitors, confirmation, biochemical, luminescence, single concentration; shares compounds with SENP7 inh; inhibition, % at 12.5 µM; actives 58% (n = 6,200); recombinant SENP6, Z-RLRGG-aminoluciferin luminescence
SENP7 confirm = SENP7 protease inhibitors, retest, confirmation, biochemical, luminescence, single concentration. inhibition, % at 12.5 µM. actives 69% (n = 6,200). recombinant SENP7, Z-RLRGG-aminoluciferin luminescence, 40 min. shares compounds with SENP7 inh. AID 488917, 2010
Casp3 SENP sel = caspase-3 protease inhibitors, confirmation, selectivity assay for SENP inhibitor project, biochemical, single concentration; actives 60% (n = 6,200); purified caspase-3, Z-DEVD-aminoluciferin luminescence, 60 min; inhibition, % at 12.5 µM; shares compounds with SENP7 inh; AID 488918, 2010;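 active means mean inhibition above about 50%, limit read from the data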;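 further: plate controls were enzyme with DMSO for no effect and wells without caspase-3 for full effect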
Target sequence (P42574 28-227 limits assumed): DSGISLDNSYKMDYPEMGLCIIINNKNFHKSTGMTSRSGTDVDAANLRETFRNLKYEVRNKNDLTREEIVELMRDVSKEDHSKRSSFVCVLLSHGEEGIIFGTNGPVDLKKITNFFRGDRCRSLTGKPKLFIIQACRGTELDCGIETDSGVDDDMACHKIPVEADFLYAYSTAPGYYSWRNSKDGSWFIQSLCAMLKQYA
SENP luc ctr = luminescence interference (SENP counter-screen); Pre-incubated SENP8/Z-RLRGG-aminoluciferin, luciferase luminescence interference; actives 39% (n = 6,200); inhibition, % at 12.5 µM; AID 488919; shares compounds with SENP7 inh;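 active means mean inhibition above about 50% when retested at one dose, limit read from the data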;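 further: plate controls were DMSO wells with completed reaction for no effect and substrate without enzyme for full effect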
Numbers without * were called inactive; i = inactive; nt = no result shown. The list is not random: actives were taken first. Their share in the collection is about 3%.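 How the source made its calls, unless noted: active means mean inhibition above about 50% in the one-dose retest (limit read from the data); inactive means the rest.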

SMILES | SENP8 block-1 | C8 TRAIL sens | PPC-1+TRAIL kill | SENP8 block-2 | SENP6 block | SENP7 inh | SENP8 confirm | SENP6 confirm | SENP7 confirm | Casp3 SENP sel | SENP luc ctr
COc1ccc2nc(NC(=O)c3ccc([N+](=O)[O-])o3)sc2c1 | -32 | 54* | nt | 16 | 63* | 44 | 46 | 68* | 74* | 14 | 32
CSc1ccc(/C=N/NC(=O)c2ccccc2Cl)cc1 | -53 | 21 | 8 | -11 | -40 | 6 | nt | nt | nt | nt | nt
COC(=O)c1cccc(NC(=O)c2ccc3c(c2)C(=O)N(CC2CCCO2)C3=O)c1 (stereo unspecified) | 3 | 2 | 13 | 4 | -16 | 3 | nt | nt | nt | nt | nt
COc1ccccc1/C=C/c1nc(C#N)c(N(C)C)o1 | i | -3 | nt | 46 | 57* | 30 | 20 | 57* | 42 | 53* | 10
Nc1ccc(-n2nc3ccccc3n2)cc1 | -452 | 12 | nt | 38 | 41 | 64* | 36 | 56* | 87* | 60* | 67*
CCCCNC(=O)C1(C)CCN1C(=O)c1ccc2c(c1)CCO2 (stereo unspecified) | 2 | -6 | nt | nt | nt | nt | nt | nt | nt | nt | nt
Cc1cccc(NC(=O)c2onc3c2CCCC3)n1 | 4 | 86* | 81* | 93* | 95* | 97* | 96* | 98* | 102* | 98* | 96*
CCN(CC)c1ccc(C(=O)NNC(=O)CN2C(=O)NC(C)(c3ccccc3)C2=O)cc1 (stereo unspecified) | -79 | -20 | nt | 7 | -13 | 0 | nt | nt | nt | nt | nt
S=C(Nc1ccc(Cl)cc1)Nc1cccc2cnccc12 | -156 | 10 | 16 | 85* | 92* | 62* | 9 | 56* | 28 | 7 | 6
Cc1ccc(OCC(=O)OCC(=O)NC2CCCCCC2)cc1C | 16 | -9 | nt | nt | nt | nt | nt | nt | nt | nt | nt
COc1ccc(CN(CCNC(=O)CCCCC(=O)NCCN(Cc2ccc(OC)cc2)C(C)C)C(C)C)cc1 | 16 | -8 | nt | -14 | -18 | -5 | nt | nt | nt | nt | nt
CN(C)c1ccc(/C=C/C(=O)c2cccc(Br)c2)cc1 | -38 | 27 | 10 | 18 | 52* | 27 | 37 | 38 | 28 | 21 | 13
COc1ccc(S(=O)(=O)N2CCC(C(=O)N[C@@H](C)C(=O)NCc3ccncc3)CC2)cc1 | 11 | -9 | nt | 1 | 9 | 5 | nt | nt | nt | nt | nt
CCSc1nc(N)nc2c1ncn2C1OC(CO)C(O)C1O (stereo unspecified) | -58 | -2 | nt | nt | nt | nt | nt | nt | nt | nt | nt
N#Cc1c(-c2ccccc2Cl)noc1/C=C/Nc1ccc(C(=O)O)cc1 | -338 | 2 | 17 | 95* | 95* | 69* | 89* | 97* | 97* | 84* | 12
COc1ccc(/C=N/NC(=O)c2nn(-c3ccc(C)c(C)c3)c(=O)c3ccccc23)cc1 | -11 | 9 | 23 | -8 | -7 | -4 | nt | nt | nt | nt | nt
COc1cc(/C=N/N2C(=O)c3ccccc3C2=O)ccc1O | -2 | 1 | 8 | -9 | 33 | -9 | nt | nt | nt | nt | nt
NNc1nc(C(F)(F)F)nc2ccccc12 | -5 | 3 | 8 | -5 | -14 | -5 | nt | nt | nt | nt | nt
c1ccc2sc(-c3ccc4c(c3)OCO4)nc2c1 | -278 | 73* | 58* | 96* | 97* | 100* | 98* | 100* | 103* | 98* | 95*
Cn1cccc1-c1nc2ccc([N+](=O)[O-])cc2[nH]1 | -10 | -2 | nt | 46 | 62* | 58* | 51* | 52* | 85* | 62* | 62*
Cc1cc(F)ccc1Oc1cc(NN2CCCCC2)c([N+](=O)[O-])cc1[N+](=O)[O-] | 31 | -4 | nt | -13 | -18 | -15 | nt | nt | nt | nt | nt
Cc1ccc(S(=O)(=O)N/N=C/c2ccc(C#N)cc2)cc1 | 8 | -10 | nt | 9 | 7 | 3 | nt | nt | nt | nt | nt
Oc1ccc(-c2nc3ccccc3s2)c(O)c1 | -419 | 24 | -1 | 88* | 97* | 86* | 95* | 94* | 101* | 75* | 78*
C=CCn1c(SCc2nc(N)nc(N3CCCCC3)n2)nnc1-c1ccco1 | 10 | 32 | 14 | 16 | 2 | 61* | -12 | -7 | -9 | 1 | 2
Cc1cc(C)c(S(=O)(=O)c2ccccc2)c(Cl)n1 | 14 | 2 | 0 | -4 | 1 | 1 | nt | nt | nt | nt | nt
SMILES | SENP8 block-1 | C8 TRAIL sens | PPC-1+TRAIL kill | SENP8 block-2 | SENP6 block | SENP7 inh | SENP8 confirm | SENP6 confirm | SENP7 confirm | Casp3 SENP sel | SENP luc ctr
N/C(=N\OC(=O)c1ccoc1)c1ccc(Br)cc1 | 4 | 38 | nt | 84* | 93* | 91* | 76* | 71* | 94* | 75* | 70*
COc1cccc(-c2nc(-c3ccccc3)no2)c1 | 22 | 18 | 13 | 89* | 95* | 95* | 87* | 93* | 98* | 85* | 83*
O=c1[nH]c2ccccc2nc1/C=C/c1ccc(F)cc1 | -399 | 53* | 17 | 59* | 64* | 55* | 26 | 26 | 23 | 19 | 10
COc1cc(/C=C2/SC(=S)N(C)C2=O)ccc1OC(=O)c1ccco1 | 34 | 3 | -16 | 28 | 5 | 66* | 8 | 7 | 3 | 16 | 28
CCc1cc(C(=O)Nc2ccccc2)cs1 | 5 | 21 | 26 | 52* | 67* | 75* | 64* | 66* | 92* | 81* | 77*
COc1ccc(-c2cc(-c3cc(F)ccc3O)[nH]n2)cc1OC | -7 | 15 | 8 | 69* | 72* | 83* | 86* | 84* | 95* | 36 | 83*
CC1=NN(C(N)=S)C(=O)C1N=Nc1c(Br)cc(Br)cc1Br (stereo unspecified) | 18 | -14 | nt | 74* | 85* | 0 | 1 | 82* | 90* | 51* | 58*
